For 19 compounds, outcome and AC50 results are on record in PubChem BioAssay (EPA / NIEHS).

Results filed as inconclusive are left out. Activity calls are given as the source filed them. The calls were made as follows, unless noted: active = hit-call score of the fitted dose curve at least 0.9, where 1 is the maximum; inactive = score below 0.9.

One may read the AC50 as the midpoint of the concentration-response curve, whichever way the signal moves.

Experiment [1] in a line: CCTE_Shafer_MEA_dev_interburst_interval_mean: CCTE's Neural Network Formation Assay for Mean Interburst Interval, Shafer Lab (AID 2284046).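 Also: curve fitted for decrease in interburst interval relative to DMSO.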 The procedure, abridged: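 Primary rat cortical neurons on PEI-coated 48-well MEA plates (laminin added with cells at plating) (16 electrodes/well), exposed from plating day 0 with renewal at DIV 5 and 9. Mean inter-burst interval averaged over bursting electrodes, AUC across days 5, 7, 9, 12; DMSO baseline.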

Experiment [2] is described as follows: CCTE_Shafer_MEA_dev_inter_network_spike_interval_mean: CCTE's Neural Network Formation Assay for Mean Inter-network Spike Interval, Shafer Lab (AID 2284047). The procedure, abridged: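 Mean time between consecutive network-spike peaks, recorded extracellularly (adaptive spike detection) on DIV 5, 7, 9 and 12, summarized as trapezoidal AUC. Rat cortical cultures on MEAs dosed continuously days 0–12, re-dosed at feeds; loss-of-signal fit relative to DMSO.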

Experiment [3] in a line: CCTE_Shafer_MEA_dev_network_spike_number: CCTE's Neural Network Formation Assay for Number of Network Spikes, Shafer Lab (AID 2284048).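 Also: synchronized bursts across electrodes counted on days 5 7 9 12 and integrated as AUC.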 The procedure, abridged:
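Rat cortical primary cultures on 48-well MEA (16 electrodes/well); continuous exposure DIV 0–12, full medium and treatment exchange DIV 5, 9. Readout: network spike count, AxIS adaptive detection, recordings DIV 5/7/9/12 collapsed to AUC; loss-of-signal fit, DMSO baseline.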

A short description of experiment [4]: CCTE_Shafer_MEA_dev_network_spike_peak: CCTE's Neural Network Formation Assay for Mean Number of Electrodes in Network Spike, Shafer Lab (AID 2284049).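 As to AC50: fitted for loss of signal meaning fewer electrodes in network spikes than DMSO.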 The procedure, abridged: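 Network-spike peak electrode count from recordings on days 5, 7, 9 and 12 was combined as trapezoidal area under the curve. Rat cortical cultures were treated continuously from plating, with compound renewed at each feed (DIV 5, 9); fits versus DMSO.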

A short description of experiment [5]: CCTE_Shafer_MEA_dev_spike_duration_mean: CCTE's Neural Network Formation Assay for Mean Spike Duration, Shafer Lab (AID 2284051).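 As to AC50: potency for a decrease in mean network spike duration versus DMSO.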 The procedure, abridged: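 Spontaneous activity was recorded on days 5, 7, 9 and 12 from rat cortical cultures grown on microelectrode arrays and dosed continuously from day 0, with media and compound renewed after the DIV 5 and 9 recordings. Network-spike duration was collapsed by area under the curve.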

Experiment [6] can be described thus: CCTE_Shafer_MEA_dev_network_spike_duration_std: CCTE's Neural Network Formation Assay for Standard Deviation of Network Spike Duration, Shafer Lab (AID 2284052).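 Also: hits are decreases in network spike duration SD versus DMSO vehicle.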 The procedure, abridged:
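Network spike duration variability was collapsed across recordings on days 5, 7, 9 and 12 by trapezoidal area-under-curve and fitted downward against DMSO. Cultures were rat cortical neurons on PEI-coated MEA plates, dosed continuously from plating, refed with compound DIV 5/9.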

The nature of experiment [7]: CCTE_Shafer_MEA_dev_per_network_spike_spike_number_mean: CCTE's Neural Network Formation Assay for Mean Number of Spikes in a Network Spike, Shafer Lab (AID 2284053).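 As to AC50: fitted as decrease in spikes per network spike relative to DMSO.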 The procedure, abridged: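 Mean spike count within each network spike, taken in a 0.05 s window at its peak, was recorded on days 5, 7, 9 and 12 and integrated as trapezoidal area under the curve. Rat cortical cultures on MEA plates received continuous compound from day 0, refreshed at medium changes on DIV 5 and 9.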

Experiment [8] is described as follows: CCTE_Shafer_MEA_dev_per_network_spike_spike_percent: CCTE's Neural Network Formation Assay for Percent of Spikes in a Network Spike, Shafer Lab (AID 2284054). The procedure, abridged:
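Read-out: percent of spikes falling in a 0.05 s window at network-spike peak, from spontaneous MEA recordings on days 5, 7, 9 and 12; trapezoidal AUC; loss of signal versus DMSO. Rat cortical cultures, compound present throughout.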

A short description of experiment [9]: CCTE_Shafer_MEA_dev_LDH: CCTE's Lactate Dehydrogenase Assay for Cytotoxicity in the Neural Network Formation Assay, Shafer Lab (AID 2284068; active = hit-call score of the fitted dose curve at least 0.9, where 1 is the maximum;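 also: exposure for twelve days from plating with re-dosing on DIV 5 and 9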). The procedure, abridged:
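Primary rat cortical neurons were cultured on PEI-coated MEA plates and exposed from plating through day 12, with compound renewed at medium changes on DIV 5 and 9. LDH activity was read spectrophotometrically; loss of signal versus DMSO indicates reduced viability.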

Experiment [10] is described as follows: CCTE_Shafer_MEA_dev_AB: CCTE's Alamar Blue Assay for Cytotoxicity in the Neural Network Formation Assay, Shafer Lab (AID 2284083; active = hit-call score of the fitted dose curve at least 0.9, where 1 is the maximum;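 also: resazurin reduction fluorescence as viability of cultured neurons; twelve days of exposure from plating with re-dosing on DIV 5 and 9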). The procedure, abridged:
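Resazurin fluorescence, relative to DMSO, gauges viability after twelve days of exposure that began at plating of rat cortical neurons (1.5 x 10^5 cells/well, 48-well MEA); treatment renewed with full medium exchange on DIV 5 and 9.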
On the technique in general: The colour change of resazurin is a common sign of viable cells or microbes.

Experiment [11] in a line: CCTE_Shafer_MEA_dev_mutual_information_norm: CCTE's Neural Network Formation Assay for Mutual Information Normalization, Shafer Lab (AID 2284091). The procedure, abridged:
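Neurons from rat cortex were seeded at 1.5 x 10^5 cells/well onto PEI-coated MEAs in a laminin drop, then exposed to compound from day 0 for twelve days. Network recordings on four days gave mutual information, summarised by AUC relative to DMSO.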

The nature of experiment [12]: CCTE_Shafer_MEA_dev_correlation_coefficient_mean: CCTE's Neural Network Formation Assay for Mean Correlation Coefficient, Shafer Lab (AID 2284093).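 As to AC50: well mean pairwise spike train correlation integrated as AUC over recording days 5 to 12; potency fitted for loss of correlation relative to DMSO vehicle wells.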 The procedure, abridged:
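Primary rat cortical neurons on PEI-coated 48-well MEA plates (16 electrodes/well) were exposed from plating day 0 through DIV12, with compound renewed at DIV5 and 9. Pairwise spike correlations were averaged per well; trapezoidal AUC across DIV5, 7, 9, 12.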

The nature of experiment [13]: CCTE_Shafer_MEA_acute_LDH: CCTE's Lactate Dehydrogenase Assay for Cytotoxicity in the Neural Acute Assay, Shafer Lab (AID 2284086; active = hit-call score of the fitted dose curve at least 0.9, where 1 is the maximum;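 also: active means LDH release rises above DMSO vehicle level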). The procedure, abridged: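 Cytotoxicity readout: spectrophotometric LDH activity in supernatant of rat primary cortical neurons, post-plating day 13 or 15, sampled after 40 min compound exposure; signal gain relative to DMSO baseline.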

Experiment [14] relates to DIO2 (gene 1734). The experiment is described as follows: CCTE_GLTED_hDIO2: CCTE's human Deiodinase 2 (DIO2) Inhibition Assay, Great Lakes Toxicology and Ecology Division (GLTED) Lab (AID 2284050; active = hit-call score of the fitted dose curve at least 0.9, where 1 is the maximum). The procedure, abridged: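 Triplicate cell-free incubations (3 h) of human DIO2 with chemical preceded colorimetric Sandell-Kolthoff quantitation of liberated iodide; DMSO served as negative control for curve fitting.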

Experiment [15] concerns DIO3 (gene 1735). The experiment is described as follows: CCTE_GLTED_hDIO3: CCTE's human Deiodinase 3 (DIO3) Inhibition Assay, Great Lakes Toxicology and Ecology Division (GLTED) Lab (AID 2284055; active = hit-call score of the fitted dose curve at least 0.9, where 1 is the maximum;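 also: potency is for inhibition seen as loss of released iodide signal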). The procedure, abridged:
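Steps: incubate adenovirus-produced hDIO3 with chemical for 3 hours; detect freed iodide via cerium-arsenic Sandell-Kolthoff colorimetry; compare with DMSO baseline.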

Experiment [16] in a line: CCTE_Shafer_MEA_acute_AB: CCTE's Alamar Blue Assay for Cytotoxicity in the Neural Acute Assay, Shafer Lab (AID 2284069; active = hit-call score of the fitted dose curve at least 0.9, where 1 is the maximum;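 also: active compounds lower the viability signal compared with DMSO wells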). The procedure, abridged: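 Resazurin reduction (CellTiter Blue, 1:6 in fresh medium) read at ex 544/em 590 nm marks viability loss relative to DMSO. Cells: primary rat cortical neuron networks on microelectrode arrays, treated after baseline recording at 13 or 15 days in vitro.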

Consider `N[C@H]1C(O)O[C@H](CO)[C@H](O)[C@@H]1O` (stereo not given in full), for which the compound was classed as inactive in experiment [1], in [2], in experiment [3], in experiment [6] and in experiment [11]. The AC50 was 25.4 µM (active) in [4]; 25.3 µM (active) in [5]; 25.6 µM (active) in experiment [7]; 27.4 µM (active) in experiment [8]; 15 µM (active) in experiment [9]; 2.98 µM (active) in experiment [10]. In addition, the AC50 in experiment [12] is 25.4 µM (active).
As to `CCCCC(CC)COC(=O)c1ccccc1O` (stereo not given), the compound was classed as inactive in experiment [13].
As to `CCCCCCCC[N+](C)(CCCCCCCC)CCCCCCCC`, the AC50 in [14] was 20.6 µM (active); in [15], 3.85 µM (active).
Consider `O=C1CCCN1CCO`, for which the outcome in experiment [13] was inactive.
As to `CCOC(=O)c1ccccc1C(=C1C=C(Br)C(=O)C(Br)=C1)c1cc(Br)c(O)c(Br)c1`, in [13], the result was inactive.
On to `COC(F)(F)C(F)(C(F)(F)F)C(F)(F)F`, for which the compound was classed as inactive in experiment [1], in [2], in [3], in [4], in experiment [5] and in [6]. The compound was called inactive in [7], in [8], in experiment [11] and in [12].
With `CO[Si](OC)(OC)c1ccccc1`, the outcome in experiment [16] and in experiment [13] was inactive.
Regarding `CCO[Si](C)(OCC)OCC`, the compound was classed as inactive in experiment [13].
For `FC(F)=C(F)OC(F)(F)C(F)(F)C(F)(F)F`, the outcome in [1], in [2], in experiment [3], in experiment [4], in experiment [5] and in experiment [6] was inactive. Further, the compound was called inactive in experiment [7], in [8], in [11] and in experiment [12].
For `Cc1ccc(N/N=c2\c(=O)cc/c(=N/Nc3ccc(S(=O)(=O)O)cc3)c2=O)c(C)c1`, in experiment [14], the compound was called inactive. In addition, the AC50 in [15] was 114 µM (active).
For the compound `CCCCCCCC/C=C\CCCCCCCC(=O)OCCO`, the AC50 in [14] was 19.5 µM (active); in [15], 14 µM (active).
Consider `CC1(C)S[C@@H]2[C@H](NC(=O)COc3ccccc3)C(=O)N2[C@H]1C(=O)O`, for which the compound was called inactive in experiment [1], in experiment [2], in experiment [3], in [4], in experiment [5] and in experiment [6]. Also, the outcome in experiment [7], in [8], in experiment [11] and in experiment [12] was inactive.
With `Oc1ccc(Cl)cc1Cc1cc(Cl)ccc1O`, the AC50 was 88.4 µM (active) in experiment [14] and 57.3 µM (active) in experiment [15].
In the case of `CCCCC(CC)COCC1CO1` (stereo not given), the outcome in experiment [13] was inactive.
In the case of `CCCCCCCC/C=C\CCCCCCCC(=O)O`, the figures for the AC50 in experiment [14] and in experiment [15] were 79.4 µM (active) and 29.8 µM (active), respectively.
Take `C=C[Si](OC(C)=O)(OC(C)=O)OC(C)=O`: the compound was called inactive in experiment [13].
As to `CCOC(F)(F)C(F)(F)C(F)(F)C(F)(F)F`, the compound was called inactive in experiment [1], in experiment [2], in [3], in experiment [4], in experiment [5] and in [6]. Besides, the compound was called inactive in experiment [7], in experiment [8], in experiment [10], in experiment [11] and in [12].
In the case of `O=C(C=Cc1ccccc1)OCc1ccccc1`, the values for the AC50 in [14] and in experiment [15] were 14.6 µM (active) and 5.5 µM (active), respectively.
For the compound `Nc1ccc(N)c(Cl)c1`, the outcome in experiment [16] and in [13] was inactive.
